Measured values taken from PubChem BioAssay (NCATS).
Values joined by “and” are separate entries in the source; they are usually repeats but may differ in a detail not shown here. Equal entries are not always repeated. Results filed as inconclusive are left out. Active and inactive are the calls of the source. Unless noted, the call rests on the fitted dose curve; in most records, active means well fitted curve in the direction sought with a large enough effect; inconclusive means small, poorly fitted or top-dose-only effect, or another doubt; inactive means no such curve, though single readings can be large; an effect the other way counts as inactive or inconclusive.

How the values were obtained:
[1] = target: Cellular tumor antigen p53 (Homo sapiens) (UniProt P04637); assay: Primary qHTS for small molecule compounds that upregulate eGFP-tagged delta133p53alpha (in N-terminal) cells. (AID 2060322); settings: NCI-H358 eGFP-delta133p53alpha fluorescence, 24 h; activation: active compounds read high; further: nearly all actives have a fitted effect of over 75% in size; further: potency means the concentration at half of the fitted maximal effect;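 on activation: cells pre-induced with doxycycline then dosed without doxycycline; series mostly up to about 56 µM; 0% = DMSO vehicle and 100% = reference activator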
Cellular tumor antigen p53 (Homo sapiens), sequence (P04637 whole entry, looked up): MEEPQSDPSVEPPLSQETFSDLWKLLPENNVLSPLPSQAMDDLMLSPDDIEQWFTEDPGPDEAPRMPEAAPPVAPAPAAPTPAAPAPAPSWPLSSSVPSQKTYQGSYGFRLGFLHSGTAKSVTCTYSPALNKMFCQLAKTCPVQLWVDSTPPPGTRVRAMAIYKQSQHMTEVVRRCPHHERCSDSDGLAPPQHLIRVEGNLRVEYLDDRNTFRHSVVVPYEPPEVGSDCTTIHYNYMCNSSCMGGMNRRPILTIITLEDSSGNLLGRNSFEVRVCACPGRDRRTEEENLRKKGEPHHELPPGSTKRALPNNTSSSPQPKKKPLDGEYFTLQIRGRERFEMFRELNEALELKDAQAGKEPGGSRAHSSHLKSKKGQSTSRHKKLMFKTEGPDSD
Procedure, shortened: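 NCI-H358 cells pre-induced 24 h with 10 ng/ml doxycycline for eGFP-delta133p53alpha, plated dox-free and exposed 24 h at 37C to titrated compounds. Fixed, Hoechst-stained; gated GFP peak intensity by laser scanning cytometry, normalized to DMSO (0%) and 57.5 uM 5-azacytidine (100%).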

[2] = target: Aldehyde dehydrogenase, mitochondrial (Homo sapiens) (UniProt P05091); assay: qHTS for Inhibitors of the Aldehyde Dehydrogenase Family (ALDH2) Confirmatory screens (AID 2061303; active means well fitted inhibition curve with a large enough effect; title and protocol of this record describe different tests; further: nearly all actives have a fitted effect of over 45% in size; further: potency means the concentration at half of the fitted maximal effect)
[3] = qHTS for Inhibitors of the Aldehyde Dehydrogenase Family (ALDH1A2, ALDH1A3, ALDH2, ALDH3A1) (AID 2061307); further: nearly all actives have a fitted effect of over 50% in size
[4] = target: Aldehyde dehydrogenase, mitochondrial (Homo sapiens) (UniProt P05091); assay: qHTS for Inhibitors of the Aldehyde Dehydrogenase Family (ALDH2) Primary screen (AID 2061308);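 further: plate controls were vehicle for no effect and reference inhibitor for full effect; nearly all actives have a fitted effect of over 55% in size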
[5] = target: Retinal dehydrogenase 2 (Homo sapiens) (UniProt O94788); assay: qHTS for Inhibitors of the Aldehyde Dehydrogenase Family (ALDH1A2) Confirmation screens (AID 2061314); further: nearly all actives have a fitted effect of over 65% in size
[6] = target: Retinaldehyde dehydrogenase 3 (Homo sapiens) (UniProt P47895); assay: qHTS for Inhibitors of the Aldehyde Dehydrogenase Family (ALDH1A3) Primary screen (AID 2061315);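 further: plate controls were DMSO vehicle for no effect and reference inhibitor for full effect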
[7] = target: Retinaldehyde dehydrogenase 3 (Homo sapiens) (UniProt P47895); assay: qHTS for Inhibitors of the Aldehyde Dehydrogenase Family (ALDH1A3) Confirmatory screens (AID 2061311); further: nearly all actives have a fitted effect of over 60% in size; further: potency means the concentration at half of the fitted maximal effect
[8] = target: Aldehyde dehydrogenase 1A1 (Homo sapiens) (UniProt P00352); assay: qHTS for Inhibitors of the Aldehyde Dehydrogenase Family (ALDH1A1) Confirmatory screens (AID 2061316); further: nearly all actives have a fitted effect of over 65% in size; further: potency means the concentration at half of the fitted maximal effect
[9] = BET inhibitor-based combinations targeting novel dependencies in MECOM-rearranged (r) AML: SET-2 cell line (AID 2202231); settings: SET-2 AML cells viability, CellTiter-Glo luminescence, 48 h; viability: active compounds read low, concentration not given here; further: nearly all actives have a fitted effect of over 35% in size; further: potency means the concentration at half of the fitted maximal effect;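 on viability: plate controls were DMSO treated cells for no effect and wells without cells for full effect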
Procedure, shortened: (§1)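 AML cell lines seeded at 500 cells/well, treated with 11-point dose curves for 48 h. Viability by CellTiter-Glo luminescence, normalised to DMSO and empty wells; activity expressed as AUC and per-cell-line Z-transformed AUC.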

[10] = BET inhibitor-based combinations targeting novel dependencies in MECOM-rearranged (r) AML: OCI-AML3 cell line (AID 2202232); settings: Potency: OCI-AML3 viability; further: nearly all actives have a fitted effect of over 35% in size; further: potency means the concentration at half of the fitted maximal effect
Procedure, shortened: as §1

[11] = BET inhibitor-based combinations targeting novel dependencies in MECOM-rearranged (r) AML: MV-4-11 cell line (AID 2202233); further: nearly all actives have a fitted effect of over 45% in size; further: potency means the concentration at half of the fitted maximal effect
Procedure, shortened: (§2)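 Cells at 500/well were exposed for 48 hr to MIPE v5.0 drugs as 11-point dose curves. Viability was read by CellTiter-Glo luminescence and normalized to DMSO and empty-well controls. Activity was expressed as AUC and per-cell-line Z-AUC.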

[12] = BET inhibitor-based combinations targeting novel dependencies in MECOM-rearranged (r) AML: HNT-34 cell line (AID 2202234); further: nearly all actives have a fitted effect of over 35% in size; further: potency means the concentration at half of the fitted maximal effect
Procedure, shortened: as §2

[13] = BET inhibitor-based combinations targeting novel dependencies in MECOM-rearranged (r) AML: UCSD-AML1 cell line (AID 2202235); further: nearly all actives have a fitted effect of over 40% in size; further: potency means the concentration at half of the fitted maximal effect
Procedure, shortened: as §2

[14] = BET inhibitor-based combinations targeting novel dependencies in MECOM-rearranged (r) AML: AML-191 cell line (AID 2202236; further: nearly all actives have a fitted effect of over 35% in size; further: potency means the concentration at half of the fitted maximal effect)
Procedure, shortened: as §1

[15] = BET inhibitor-based combinations targeting novel dependencies in MECOM-rearranged (r) AML: AML-194 cell line (AID 2202237; further: nearly all actives have a fitted effect of over 40% in size; further: potency means the concentration at half of the fitted maximal effect)
Procedure, shortened: as §1

[16] = target: Retinaldehyde dehydrogenase 3 (Homo sapiens) (UniProt P47895); assay: qHTS for Inhibitors of the Aldehyde Dehydrogenase Family (ALDH1A3) Validation screen (AID 2061312); further: on the % scale 0 is the no-effect control and ±100 the full control effect; nearly all actives have a fitted effect of over 45% in size

CC1CCC23COC(=O)C2=CC(O)CC3C1(C)CCC1=CC(O)OC1=O (stereo not given)
inactive: activation [1] -3.82% | Potency [2] | Potency [3] | Potency [4] | Potency [5] | Potency [6]

O=C(CCCCCCNC(=O)c1cnc(N(c2ccccc2)c2ccccc2)nc1)NO
active: Potency [9] 6.61 µM | Potency [10] 5.9 µM | Potency [11] 2.35 µM | Potency [12] 7.42 µM | Potency [13] 7.42 µM | Potency [14] 7.42 µM | Potency [15] 9.34 µM
inactive: activation [1] 7.34% | Potency [2] | Potency [3] | Potency [4] | Potency [7] | Potency [8]

O=C1Nc2ccccc2-c2nc3ccccc3c(=O)n2-c2c(O)cccc21
inactive: activation [1] 23.2% | Potency [2] | Potency [3] | Potency [4] | Potency [6]

C=C1CC[C@H]2[C@@](C)(CCC(OC3OC(CO)C(O)C(O)C3O)[C@@]2(C)CO)C1C(=O)CC1=CCOC1=O (stereo not given in full)
inactive: activation [1] -1.53% | Potency [2] | Potency [3] | Potency [4] | Potency [5]

CCC[C@H](N[C@@H](C)C(=O)N1[C@H](C(=O)O)C[C@@H]2CCCC[C@@H]21)C(=O)O
inactive: activation [1] -7.64% | Potency [2] | Potency [3] | Potency [4] | Potency [5] | Potency [6] | Potency [8]

COc1cc(NC(=O)c2ccccn2)ccc1Cl
inactive: activation [1] -5.25% | Potency [2] | Potency [3] | Potency [4] | Potency [5] | Potency [6] | Potency [8]

C/C(=N\N=C(N)N)c1cc(NC(=O)CCCCCCCCC(=O)Nc2cc(/C(C)=N/N=C(N)N)cc(/C(C)=N/N=C(N)N)c2)cc(/C(C)=N/N=C(N)N)c1
active: Potency [1] 26.9 µM
inactive: Potency [2] | Potency [3] | Potency [4] | Potency [7] | Potency [6] | Potency [8]

COc1cc2nc(N3CCCC3)nc(NCCCCCN3CCCC3)c2cc1OC
inactive: Potency [2] | Potency [3] | Potency [4] | Potency [16] | Potency [5] | Potency [6]
active: Potency [1] 30.6 µM

CN(C)c1cccc(-c2c3c(=O)n(-c4ccccc4Cl)[nH]c3cc(=O)n2C)c1
inactive: activation [1] 5.36% and -13.4% | Potency [2] | Potency [3] | Potency [4] | Potency [5] | viability [9] 110% | Potency [10] | Potency [11] | Potency [12] | Potency [13] | Potency [14] | Potency [15]

CC(C)Nc1cc(-c2c[nH]c(C(=O)N[C@H](CO)c3cccc(Cl)c3)c2)c(Cl)cn1
inactive: Potency [2] | Potency [3] | Potency [4] | Potency [7] | Potency [6]
active: Potency [1] 4.26 µM | Potency [9] 20.9 µM | Potency [10] 2.35 µM | Potency [11] 13.2 µM | Potency [12] 4.68 µM | Potency [13] 7.42 µM | Potency [14] 7.42 µM | Potency [15] 8.33 µM

OC[C@@]1(O)CO[C@@H](OC[C@H]2O[C@@H](Oc3ccccc3)[C@H](O)[C@@H](O)[C@@H]2O)[C@@H]1O
inactive: activation [1] -3.82% | Potency [2] | Potency [3] | Potency [4] | Potency [5] | Potency [8]

O=C(OCC1=C[C@@H](O)[C@@H]2C=CO[C@@H](O[C@@H]3O[C@H](CO)[C@@H](O)[C@H](O)[C@H]3O)[C@H]12)c1ccc(O)cc1
inactive: activation [1] 3.57% | Potency [2] | Potency [3] | Potency [4] | Potency [5] | Potency [6]

CN1CCN(C2=Nc3ccccc3Nc3ccc(O)cc32)CC1
inactive: activation [1] 1.91% | Potency [2] | Potency [3] | Potency [4] | Potency [16] | Potency [5] | Potency [8]

CC(=O)OCC(=O)[C@@]1(O)[C@H](C)C[C@H]2[C@@H]3C=C(C)C4=Cc5c(cnn5-c5ccccc5)C[C@]4(C)[C@@H]3[C@@H](O)C[C@@]21C
inactive: activation [1] 2.08% | Potency [2] | Potency [3] | Potency [4] | Potency [5] | Potency [6] | Potency [8] | viability [9] 96.5% | Potency [10] | Potency [12] | Potency [13]

CC(C)c1c(-c2cnn(C(C)(C)C)c2)nc2c(C#N)c[nH]n2c1=O
inactive: activation [1] 11.2% | Potency [2] | Potency [3] | Potency [4] | Potency [7] | Potency [6] | Potency [8]

C=C1CC23CC1CCC2C12OC(=O)C(C)(CCC1O)C2C3C(=O)O (stereo not given)
inactive: activation [1] 21.4% | Potency [2] | Potency [3] | Potency [4] | Potency [5]

CC1(C)SCCN(S(=O)(=O)c2ccc(Oc3ccncc3)cc2)[C@H]1C(=O)NO
inactive: activation [1] 20.3% | Potency [2] | Potency [3] | Potency [4] | Potency [5]

COc1cc(/C=C/C(=O)OC[C@H]2O[C@@H](OC3OC=C(C(=O)O)C4C(O)CC(C)(O)C34)[C@H](O)[C@@H](O)[C@@H]2O)cc(OC)c1O (stereo not given in full)
inactive: activation [1] -12.2% | Potency [2] | Potency [3] | Potency [4] | Potency [5]

CCOc1ccc(Cc2nc(-c3c(C)nc4ccccn34)cs2)cc1
inactive: activation [1] -8.33% | Potency [4] | Potency [6]
active: Potency [2] 12.6 µM | Potency [3] 11.2 µM | Potency [7] 14.1 µM | Potency [8] 6.34 µM

COc1cccc2cc(-c3nc(C4CCC(C(=O)O)CC4)n4ncnc(N)c34)[nH]c12 (stereo not given)
active: Potency [3] 3.57 µM | Potency [9] 2.95 µM | Potency [10] 1.66 µM | Potency [11] 0.833 µM | Potency [12] 0.833 µM
inactive: activation [1] 12.5% and 16.7% | Potency [2] | Potency [4] | Potency [6]
